# Compound activity from PubChem BioAssay.
# MCL1-BIM inh = inhibitors of human MCL1 binding to BIM-BH3 peptide. Q07820. GST-MCL1 / FITC-Bim-BH3 fluorescence polarization. inhibition, % at 10.9 µM. hit rate 0.68% among 320,000;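 active = inhibition above the mean inhibition of all tested compounds plus 3 SD, set per campaign, cut at about 40% in these data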;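 note: 0% = DMSO wells and 100% = unlabeled Bim-BH3 peptide control; higher means more loss of mP so more displacement of Bim peptide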
# Mcl1-Noxa inh = Mcl-1/Noxa interaction inhibition. Q07820. TR-FRET Mcl-1/Noxa peptide binding, 2 h. inhibition, % at 21.7 µM. hit rate 1.5% among 220,000. AID 1022;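 active = compounds that cut the protein-peptide binding signal by more than 50% relative to plate controls in a single-dose test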;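 note: His-tagged Mcl-1 with rhodamine Noxa BH3 peptide and terbium anti-His antibody; 0% = Mcl-1 plus Noxa peptide wells and 100% = peptide-only wells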
# Bcl-xL primary = inhibitors of human Bcl-xL; hit rate 0.7% among 320,000; Q07817; AID 2129; inhibition, % at 10.9 µM; GST-Bcl-xL / FITC-Bim BH3 peptide fluorescence polarization;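 active = inhibition above the mean of all tested compounds plus 3 SD, cutoff set per campaign, cut at about 30% in these data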;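 note: 0% = DMSO wells and 100% = unlabeled Bim-BH3 peptide competitor; inhibitors lower millipolarization by displacing the labeled peptide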
# Target sequence (Q07817 whole entry, looked up): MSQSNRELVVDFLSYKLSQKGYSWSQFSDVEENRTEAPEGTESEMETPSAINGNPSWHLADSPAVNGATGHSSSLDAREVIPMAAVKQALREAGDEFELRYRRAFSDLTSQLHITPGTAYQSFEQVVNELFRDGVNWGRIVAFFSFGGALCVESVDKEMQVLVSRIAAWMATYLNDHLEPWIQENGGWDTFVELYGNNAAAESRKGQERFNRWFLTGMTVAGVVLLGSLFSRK
# Mcl1-Bid inh = Mcl-1/Bid interaction inhibition | Q07820 | TR-FRET Mcl-1/Bid-Dy647 peptide binding, 1536-well | inhibition, % at 21.7 µM | hit rate 0.97% among 220,000 | AID 1021;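 active = compounds that cut the binding signal by more than half at the single screening dose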;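 note: His-tagged Mcl-1 with europium anti-His antibody binding Bid BH3 peptide; 0% = Mcl-1 plus peptide wells and 100% = peptide-only wells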
# Bim-Mcl-1 = inhibitors of Bim-Mcl-1 interaction, human. inhibition, % at 10 µM. hit rate 0.1% among 190,000. Q07820. AID 1009. Bead-based flow cytometry, Bim peptide-Mcl-1 binding; in the data active = inhibition above about 40%;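 note: 0% = no compound tracer wells and 100% = peptide blocker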
# GLD-1 RNA inh = GLD-1-TGE RNA interaction inhibition (C. elegans); purified GLD-1 + fluorescein TGE RNA, fluorescence polarization; inhibition, % at 5.96 µM; hit rate 0.44% among 320,000; AID 2280;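 active = percent inhibition above a per-plate cutoff, the plate mean of test compounds plus 3 SD, cut at about 30% in these data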;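 note: 0% = DMSO wells with GLD-1 and probe and 100% = wells lacking GLD-1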
# Target sequence (Q17339 whole entry, looked up): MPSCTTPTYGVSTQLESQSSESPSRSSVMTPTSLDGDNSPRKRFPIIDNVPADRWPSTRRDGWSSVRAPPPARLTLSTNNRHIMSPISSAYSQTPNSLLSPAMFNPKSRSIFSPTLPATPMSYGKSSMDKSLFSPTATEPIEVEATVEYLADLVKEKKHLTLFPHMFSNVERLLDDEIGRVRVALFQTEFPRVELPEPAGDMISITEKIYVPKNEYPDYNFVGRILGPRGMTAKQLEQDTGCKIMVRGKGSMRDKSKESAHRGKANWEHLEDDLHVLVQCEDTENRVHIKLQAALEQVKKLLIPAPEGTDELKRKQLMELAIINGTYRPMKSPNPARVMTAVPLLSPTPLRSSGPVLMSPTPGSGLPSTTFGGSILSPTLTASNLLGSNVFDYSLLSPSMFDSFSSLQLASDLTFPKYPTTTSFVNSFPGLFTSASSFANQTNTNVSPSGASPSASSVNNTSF
# BCLXL inh confirm = counter-screen for MCL1 inhibitors: confirmation of human Bcl-xL inhibitors; shares compounds with MCL1-BIM inh; GST-Bcl-xL / FITC-Bim BH3 peptide FP binding; inhibition, % at 10.9 µM; hit rate 54% among 1,700; AID 2166;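 active = inhibition above a cutoff equal to the mean inhibition of all tested compounds plus 3 SD, cut at about 30% in these data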;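 note: 0% = DMSO wells and 100% = unlabeled Bim BH3 control peptide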
# MCL1 inh confirm = MCL1-BIM-BH3 interaction inhibition, confirmation. shares compounds with MCL1-BIM inh. GST-MCL1 / FITC-Bim-BH3 fluorescence polarization. inhibition, % at 10.9 µM. hit rate 61% among 1,700. AID 2168;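 active = inhibition above the average of all tested compounds plus 3 SD, cut at about 40% in these data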;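 note: 0% = DMSO wells and 100% = unlabeled Bim-BH3 control peptide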
# * = called active by the depositor; . = no result shown; + = active, no number. A selection: hits, their analogues and other compounds. The true share with any hit is near 2.3%.
SMILES,MCL1-BIM inh,Mcl1-Noxa inh,Bcl-xL primary,Mcl1-Bid inh,Bim-Mcl-1,GLD-1 RNA inh,BCLXL inh confirm,MCL1 inh confirm
CC(C)c1ccc(C(=O)NNC(=O)c2ccncc2)cc1,-1.7,.,-0.1,.,.,-4.0,.,.
O=C(c1nc2n(n1)C(c1ccc(Cl)cc1)C=C(c1ccccc1)N2)N1CCOCC1 (stereo unspecified),75.3*,-1.3,65.2*,-8.7,-4.0,47.8*,70.9*,89.0*
O=C(NC1=NCCS1)c1cc(-c2cccs2)nc2ccccc12,-8.6,7.7,-2.9,-93.2,.,4.8,.,.
COCCCNc1c2c3c(cccc3[nH]c1=O)C(=O)c1ccccc1-2,124.2*,-190.5,116.9*,-22.6,9.0,74.8*,126.3*,136.9*
O=C(NCCC1=CCCCC1)C1CCC(CNc2c(N3CCCC3)c(=O)c2=O)CC1 (stereo unspecified),9.9,-9.3,7.4,-47.5,.,4.5,.,.
CCCC(=O)N1CC(=O)Nc2ccc(Br)cc2C1c1ccc(F)cc1 (stereo unspecified),7.0,.,5.1,.,.,4.9,.,.
CC1CN(C(=O)c2cc(S(=O)(=O)N3CCCC3)c(Cl)cc2Cl)CC(C)O1 (stereo unspecified),4.7,-9.5,5.8,-7.4,0.0,4.1,.,.
CCOC(=O)c1sc2nc3c(cc2c1N)COC(C(C)C)C3 (stereo unspecified),-2.1,-6.3,2.4,-21.6,0.0,3.5,.,.
CCCCOC(=O)C1CCC[C@@H](C)N1 (stereo partly specified),-5.7,-11.1,14.2,-8.3,-1.0,1.1,.,.
N=C1/C(=C\c2ccc(-c3cccc(C(=O)O)c3)o2)C(=O)N=C2SC=C(c3ccccc3)N12,40.5*,92.7*,0.1,97.8*,.,-26.3,10.0,35.3
NC(N)=NS(=O)(=O)c1ccc(NC(=S)NC(=O)/C=C/c2ccco2)cc1,17.7,-61.7,12.9,0.5,-1.0,-4.8,.,.
O=C(Nc1cccc(S(=O)(=O)NC2=NCCC2)c1)c1cc(-c2ccco2)nc2ccccc12,93.8*,98.5*,27.3,49.0,.,7.3,17.8,74.1*
CCOC(=O)N1CCN(C(=O)c2ccc3c(SCC(=O)O)c4c(nc3c2)CCCC4)CC1,20.4,3.4,24.8,-6.4,-3.0,16.4,.,.
CCOC(=O)c1cnn(-c2cc(C)nc3c(-c4ccc(Cl)cc4)c(C)nn23)c1N,.,11.9,.,16.7,3.0,.,.,.
OCCOCCn1c(CCNc2nc(-c3ccc(F)cc3)cs2)nc2cc(C(F)(F)F)ccc21,4.7,.,2.7,.,.,-0.6,.,.
Brc1ccc(-c2cn3nc4c(nc3n2)CCCC4)cc1,79.5*,10.8,74.8*,5.6,-1.0,42.1*,44.9*,44.5*
CCN(CC)c1ccc2cc(-c3nc(-c4ccc(OC)cc4)cs3)c(=O)oc2c1,110.5*,-0.7,106.7*,-19.1,.,66.8*,114.5*,133.9*
COc1ccccc1CCc1nnc(CCC(=O)NCC2CCCO2)o1 (stereo unspecified),7.6,.,7.0,.,.,3.2,.,.
Cc1ccc(C=C2C(Cl)=C(Cl)C(Cl)=C2Cl)cc1,68.7*,52.8*,28.3,-0.8,.,-3.9,23.3,30.2
Cc1ccc(-c2ccc(/C=C(\C#N)C(=O)Nc3cc(C)nn3-c3ccccc3)o2)cc1,+,.,122.5*,64.0*,-3.0,120.2*,+,+
CC1(C)CC(=O)C=C(Nc2ccc(S(N)(=O)=O)cc2)C1,-5.2,11.8,2.7,-0.7,-1.0,-4.9,.,.
CCc1nc(CNC(=O)C2CCC(=O)N(CCc3ccc(OC)cc3)C2)cs1 (stereo unspecified),1.7,.,5.6,.,.,3.4,.,.
Cc1ccc(C)n1-c1ccccc1N,86.8*,11.2,92.3*,-30.1,-5.0,99.3*,-123.4,-193.8
CCC(C)Sc1ccc(-c2nc3ccc(C)cn3c2NC2CCCCC2)cc1 (stereo unspecified),48.0*,.,47.6*,.,.,15.3,18.4,16.4
Cc1ccc2[nH]c3c(c2c1)CN(C(=O)CN(C)CC1OCCO1)CC3,60.8*,-0.4,57.8*,-38.0,-8.0,52.7*,9.4,10.9
SMILES,MCL1-BIM inh,Mcl1-Noxa inh,Bcl-xL primary,Mcl1-Bid inh,Bim-Mcl-1,GLD-1 RNA inh,BCLXL inh confirm,MCL1 inh confirm
CCOC(=O)CN(C(=O)CNC(=O)c1ccco1)C(C(=O)NC1CCCCC1)c1cccs1 (stereo unspecified),92.0*,-2.0,51.6*,0.8,-4.0,27.2,46.2*,52.3*
Cc1ccc(CNc2ccc3c(c2)OCO3)c(C)c1,143.5*,38.4,127.1*,-61.2,3.0,0.3,72.2*,89.9*
COC(=O)c1sc2nc(CN3CCN(c4ccc(OC)cc4)CC3)[nH]c(=O)c2c1C,-2.1,1.9,2.3,-39.1,-5.0,-0.4,.,.
Cc1ccc(S(=O)(=O)N(C(=O)c2ccco2)c2cc3sc(=O)oc3c3ccccc23)cc1,43.6*,10.9,14.2,1.5,7.0,0.1,14.6,10.4
O=C(c1ccccc1)c1ccc(O)cc1O,153.5*,7.0,133.8*,-38.8,1.0,79.4*,123.1*,137.0*
COc1ccc(/C=C/C(=O)C(C(N)=O)=C2SCCS2)cc1,7.6,20.1,9.1,-8.6,17.0,-7.7,.,.
Cc1cc(C)nc(NC(=O)c2c(-c3c(Cl)cccc3Cl)noc2C)n1,3.2,-10.1,-1.7,-23.7,-3.0,-5.7,.,.
Cn1cnnc1SCC(=O)Nc1cccc(S(=O)(=O)N2CCCCCC2)c1,4.9,6.4,4.9,-25.5,-5.0,-8.9,.,.
CCOc1cc(/C=N/Nc2nncc(-c3ccccc3)n2)ccc1O,8.6,33.2,10.3,-43.1,6.0,1.3,.,.
Cc1noc(C)c1S(=O)(=O)N1CCC(C(=O)c2ccccc2)CC1,-2.7,9.6,6.0,-8.3,.,4.9,.,.
O=C(COC(=O)c1ccccc1Br)NCCC1=CCCCC1,8.3,18.5,10.8,-24.8,1.0,4.0,.,.
CN1/C(=C\C=N\NC(=O)c2cccnc2)C(C)(C)c2ccccc21,7.9,1.2,5.5,-26.3,0.0,7.1,.,.
Cc1ccc(C)c(C(C)NC(=O)CC#N)c1 (stereo unspecified),41.8*,4.2,2.5,-36.0,2.0,2.4,-0.3,-0.6
